What follows are compounds tested on ULK3. Conditions: concentration: 1 μM, replicates: in singlicate; n = 1.
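Further: KINOMEscan kinase panel screen.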

Row | SMILES | %Inh
1 | COC(=O)Nc1nc2cc(Oc3ccc(NC(=O)Nc4cc(F)ccc4F)cc3)ccc2[nH]1.Cl [GW701424] | 7%
2 | O=c1cc(N2CCOCC2)nc2n(Cc3cccc(Cl)c3Cl)c(C3CC3)nn12 [GSK2358994] | 0%
3 | Nc1nccc(-c2c(-c3ccc(F)cc3)ncn2C2CCN(CC(F)(F)F)CC2)n1 [SB-236560] | 10%
4 | O=C(Nc1cccc(-c2nn3ncccc3c2-c2ccnc(Nc3cccc(C(F)(F)F)c3)n2)c1)c1c(F)cccc1F [GSK299495] | 7%
5 | CSc1ccc(-c2cc3ncnc(SCC(=O)O)c3s2)cc1 | 0%
6 | Cn1ccc2ncnc(Oc3ccc(NC(=O)Nc4ccncc4)c(Cl)c3)c21 | 0%
7 | O=c1cc(N2CCOCC2)nc2n(Cc3cccc4ccccc34)ccn12 [GSK2333389] | 7%
8 | CCc1nc(-c2cccc(C)c2)c(-c2ccnc(NCc3ccccc3)c2)s1 | 0%
9 | CC(C)(C)n1cnc2c(N)ncnc21 [SKF-97359] | 0%
10 | COc1ccc(CNC(=O)NC2CCN(c3ccnc(Nc4ccc(OC)cc4)n3)C2)cc1 (stereo not shown) [GSK1379727] | 9%
11 | Fc1ccc(-c2ncn(CCCN3CCOCC3)c2-c2ccccn2)cc1 [SB-211742] | 0%
12 | O=c1cc(N2CCOCC2)nc2n(Cc3cccc(F)c3)ccn12 [GSK2297430] | 0%
13 | COc1cc(Nc2nccc(N3CCC(NC(=O)c4cccc(NC(C)=O)c4)C3)n2)cc(OC)c1OC (stereo not shown) [GSK1379754] | 87%
14 | Cc1cccc(Cn2ccn3c(=O)cc(N4CCOCC4)nc23)c1 [GSK2297542] | 10%
15 | O=C(NOCC1CC1)c1ccc(F)c(F)c1Nc1ccc(I)cc1Cl | 0%
16 | C[C@@H](Oc1cc(-n2cnc3ccc(NC(=O)NC(C)(C)C)cc32)sc1C(N)=O)c1ccccc1Cl [GSK346294] | 15%
17 | Cc1nnc(-c2ccc(C)c(-c3ccc(C(=O)Nc4ccc(NS(C)(=O)=O)cc4)cc3)c2)o1 [GW702865] | 0%

Row | SMILES | %Inh
18 | N#Cc1ccc(-c2cc(-c3c[nH]nc3-c3ccccn3)ccn2)cc1 [GW693028] | 6%
19 | O=C(Nc1n[nH]c2cc(-c3cccc(F)c3)ccc12)C1CC1 [SB-735464] | 29%
20 | Cn1cc(-c2ccc3c(c2)CCN3C(=O)Cc2ccccc2Cl)c2c(N)ncnc21 [GSK2608885] | 6%
21 | CC(C)Oc1ccc2c(-c3ccnc(Nc4ccc(N5CCN(C)CC5)cc4)n3)cnn2n1 [GW696155] | 100%
22 | O=C(NCCCN1CCOCC1)c1cccc(Nc2nccc(Nc3ccc(Oc4ccccc4)cc3)n2)c1 [GW663929] | 11%
23 | COc1cc2c(cc1OC[C@@H](O)CO)ncc1c3ccc(C#N)cc3[nH]c21 | 50%
24 | CN(C1=C(c2ccccc2)C(=O)NC1=O)c1ccccc1 [SB-334860] | 6%
25 | Fc1ccc(-c2nn3c(OCC(F)(F)F)cccc3c2-c2ccncc2)cc1 [GW514784] | 9%
26 | O=C1NC(=O)C(N2CCc3ccccc32)=C1c1cccc(Cl)c1 [SB-408010] | 14%
27 | Cl.Nc1ncnc2occ(-c3ccc(NC(=O)Nc4cc(C(F)(F)F)ccc4F)cc3)c12 [SB-707548] | 19%
28 | NS(=O)(=O)CCc1cccc(Nc2nccc(-c3c(-c4cccc(NC(=O)c5c(F)cccc5F)c4)nn4ccccc34)n2)c1 [GSK336735] | 3%
29 | Cc1nnc(-c2ccc3ncc(-c4ccc(S(C)=O)cc4)n3c2)o1 (stereo not shown) | 5%
30 | COc1ccc(Nc2nccc(N3CCC(NC(=O)Nc4cccc(C(C)=O)c4)C3)n2)cc1 (stereo not shown) [GSK1379731] | 16%
31 | NCC(NC(=O)c1cc(-c2cn[nH]c2)c(-c2ccnc3[nH]ccc23)s1)c1ccccc1.O=C(O)C(F)(F)F.O=C(O)C(F)(F)F (stereo not shown) [GSK1325775] | 14%
32 | N#Cc1c(N2CCOCC2)sc(-c2ccn[nH]2)c1-c1ccc(Cl)cc1 | 20%
33 | c1ccc(-c2n[nH]cc2-c2ccnc3ccccc23)nc1 [GW271431] | 1%
34 | Nc1nc(-c2ccc3c(N)n[nH]c3c2)cc(N2CCCC2)n1 [GSK2227430] | 2%
